We go through 29 compounds from ChEMBL document CHEMBL5606458, “ASAP - ZIKV NS2B-NS3 protease fluorescence single point” (2024).

For this assay, the target named is Nonstructural protein 3 (Zika virus) (UniProt A0A024AXB9).
Setting [1] is: PRVABC59, Concentration 50.0 uM, Number of replicates 1.0.
The mark [2] stands for this setting: PRVABC59, Concentration 10.0 uM, Number of replicates 1.0.

The whole screen tested about 2,700 compounds, of which about 160 (5.9%) showed an effect of 50% or more. Many of the other results were omitted from the sample, so strong results are more common in it than they were.

Nonstructural protein 3 (Zika virus), sequence (A0A024AXB9 as listed by the source): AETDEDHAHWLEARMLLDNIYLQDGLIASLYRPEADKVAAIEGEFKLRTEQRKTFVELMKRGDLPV

Take `NC(=O)c1ccccc1NS(=O)(=O)c1ccc(Oc2ccccc2Cl)cc1`: the inhibition is, setting by setting: (PRVABC59, Concentration 49.5 uM, Number of replicates 2.0, Standard deviation 0.8239548725855442 %) -1.32%; (PRVABC59, Concentration 99.01 uM, Number of replicates 2.0, Standard deviation 0.884539787208196 %) 2%; (PRVABC59, Concentration 198.0 uM, Number of replicates 2.0, Standard deviation 0.6321029239261367 %) 31.5%.

Regarding `CCc1ccc(NS(=O)(=O)c2ccc(Oc3ccccc3Cl)cc2)c(C(=O)NC)c1`, the inhibition is 14.3% (PRVABC59, Concentration 49.5 uM, Number of replicates 2.0, Standard deviation 1.2139175769082269 %); 19.5% (PRVABC59, Concentration 99.01 uM, Number of replicates 2.0, Standard deviation 1.880844587297581 %); 28.9% (PRVABC59, Concentration 198.0 uM, Number of replicates 2.0, Standard deviation 1.9898788215700518 %).

Turning to `CNC(=O)c1cc(Cl)c(F)cc1NS(=O)(=O)c1ccc(Oc2ccccc2Cl)cc1`, the inhibition is, setting by setting: (PRVABC59, Concentration 49.5 uM, Number of replicates 2.0, Standard deviation 0.22897404989083275 %) 53.5%; (PRVABC59, Concentration 99.01 uM, Number of replicates 2.0, Standard deviation 0.1399302344544729 %) 88.1%; (PRVABC59, Concentration 198.0 uM, Number of replicates 2.0, Standard deviation 0.21988651500230783 %) 90.5%.

In the case of `CNC(=O)c1cc(Cl)ccc1NS(=O)(=O)c1ccc(Oc2ccccc2Cl)cc1`, the inhibition (PRVABC59, Concentration 49.5 uM, Number of replicates 2.0, Standard deviation 4.182044982903414 %) stood at 16.8%; the inhibition (PRVABC59, Concentration 99.01 uM, Number of replicates 2.0, Standard deviation 0.7456984587318506 %) came out at 44.5%; the inhibition (PRVABC59, Concentration 198.0 uM, Number of replicates 2.0, Standard deviation 0.5270959053225787 %) was found to be 31.5%.

In the case of `CNC(=O)c1cc(Cl)c(OC)cc1NS(=O)(=O)c1ccc(Oc2ccccc2Cl)cc1`, the inhibition reads like this: (PRVABC59, Concentration 49.5 uM, Number of replicates 2.0, Standard deviation 2.6404535290867552 %) 34.2%; (PRVABC59, Concentration 99.01 uM, Number of replicates 2.0, Standard deviation 0.459760751442422 %) 79.4%; (PRVABC59, Concentration 198.0 uM, Number of replicates 2.0, Standard deviation 0.11085228072983687 %) 89.8%.

Take `CNC(=O)c1cc(Cl)ccc1NS(=O)(=O)c1cccc(Oc2ccccc2)c1`: the inhibition by setting is: (PRVABC59, Concentration 49.5 uM, Number of replicates 2.0, Standard deviation 3.0665234385287206 %) 9.77%; (PRVABC59, Concentration 99.01 uM, Number of replicates 2.0, Standard deviation 2.7531252049731103 %) 15.8%; (PRVABC59, Concentration 198.0 uM, Number of replicates 2.0, Standard deviation 3.162284112918565 %) 28.1%.

Take `O=S(=O)(Nc1ccc(Cl)cc1)c1ccc(Oc2ccccc2Cl)cc1`: the inhibition is 7.5% (PRVABC59, Concentration 49.5 uM, Number of replicates 2.0, Standard deviation 0.5562375850821631 %); 13.8% (PRVABC59, Concentration 99.01 uM, Number of replicates 2.0, Standard deviation 0.1909474772903637 %); 26.1% (PRVABC59, Concentration 198.0 uM, Number of replicates 2.0, Standard deviation 0.9464347944699606 %).

Take `Cc1cc(NS(=O)(=O)c2ccc(Oc3ccccc3Cl)cc2)c(C(=O)NCC(F)(F)F)cc1F`: the inhibition was 38% (PRVABC59, Concentration 49.5 uM, Number of replicates 2.0, Standard deviation 1.109661109382951 %); 43.1% (PRVABC59, Concentration 99.01 uM, Number of replicates 2.0, Standard deviation 0.5262974754243883 %); 32.6% (PRVABC59, Concentration 198.0 uM, Number of replicates 2.0, Standard deviation 0.754567504357695 %).

Turning to `CNC(=O)c1cc(C#N)ccc1NS(=O)(=O)c1ccc(Oc2ccccc2Cl)cc1`, the inhibition turned out to be 15.1% (PRVABC59, Concentration 49.5 uM, Number of replicates 2.0, Standard deviation 1.5671297466159566 %); 25.1% (PRVABC59, Concentration 99.01 uM, Number of replicates 2.0, Standard deviation 1.4439402403900108 %); 58.3% (PRVABC59, Concentration 198.0 uM, Number of replicates 2.0, Standard deviation 0.43015410765006534 %).

As to `O=Cc1ccc(N2CCC(C(=O)N3CCC(N4CCc5ccccc5C4)CC3)CC2)cc1`, under setting [1], the inhibition worked out at 31.7%.

On to `NS(=O)(=O)c1nc(C(=O)N2CCc3c(CO)cccc32)n2ccccc12`, for which the inhibition worked out at 14.9% (PRVABC59, Concentration 49.5 uM, Number of replicates 2.0, Standard deviation 0.7415262579040602 %); 16% (PRVABC59, Concentration 99.01 uM, Number of replicates 2.0, Standard deviation 0.42632784815485236 %); 22.8% (PRVABC59, Concentration 198.0 uM, Number of replicates 2.0, Standard deviation 0.11314911538628655 %).

As to `CC(=O)Nc1cccc(CNC(=O)C2CCN(c3ccc(C=O)cc3)CC2)c1`, the inhibition under setting [2] is 37.6%.

Take `O=Cc1ccc(N2CCC(C(=O)Nc3ccc(Br)cc3O)CC2)cc1`: under setting [1], the inhibition stood at 36.5%.

`O=Cc1ccc(N2CCC(C(=O)NCc3cccc(-c4ccccc4)c3)CC2)cc1`: under setting [2], the inhibition was found to be 66.7%.

Consider `O=Cc1ccc(N2CCC(C(=O)Nc3cccc(Br)n3)CC2)cc1`, for which the inhibition under setting [1] was found to be 69.5%.

For `O=Cc1ccc(N2CCC(C(=O)NC[C@H](O)c3ccc(O)c(O)c3)CC2)cc1`, under setting [1], the inhibition came out at 37%.

Take `O=Cc1ccc(N2CCC(C(=O)NCCc3ccc(O)c(O)c3)CC2)cc1`: the inhibition under setting [1] was determined as 48.5%.

Take `O=Cc1ccc(N2CCC(C(=O)NCCN3CCc4ccccc43)CC2)cc1`: under setting [1], the inhibition came to 67.9%.

With `O=Cc1ccc(N2CCC(C(=O)NCCC3CCN(Cc4ccccc4)CC3)CC2)cc1`, under setting [1], the inhibition was 36.7%.

Take `O=Cc1ccc(N2CCC(C(=O)Nc3ncc(Br)cc3O)CC2)cc1`: under setting [1], the inhibition is 63.3%.

Consider `CC1CCN(CCCCNC(=O)C2CCN(c3ccc(C=O)cc3)CC2)CC1`, for which, under setting [1], the inhibition was determined as 38.3%.

For the compound `O=Cc1ccc(N2CCC(C(=O)NCCc3ccccc3[N+](=O)[O-])CC2)cc1`, the inhibition under setting [1] is 31.8%.

For the compound `Cc1ccc(N)cc1NC(=O)c1ccc2c(c1)CCNCC2`, the inhibition was -5.44% (PRVABC59, Concentration 49.95 uM, Number of replicates 2.0, Standard deviation 12.72305005425739 %) and 18.5% (PRVABC59, Concentration 99.9 uM, Number of replicates 2.0, Standard deviation 9.350903464198954 %).

As for `Cc1ccc2cccc(NC(=O)C3CCN(c4ccc(C=O)cc4)CC3)c2n1`, the inhibition under setting [1] was 60.8%.

As for `CN1[C@@H]2CCC[C@H]1C[C@@H](NC(=O)C1CCN(c3ccc(C=O)cc3)CC1)C2`, under setting [1], the inhibition came to 43.1%.

Take `CCN1CCN(c2ccc(NC(=O)C3CCN(c4ccc(C=O)cc4)CC3)cc2)CC1`: under setting [1], the inhibition came to 54.8%.

Consider `O=Cc1ccc(N2CCC(C(=O)NC[C@@H]3CCCN4CCCC[C@H]34)CC2)cc1`, for which the inhibition under setting [1] turned out to be 36.4%.

Turning to `N#Cc1ccc(NC(=O)C2CCN(c3ccc(C=O)cc3)CC2)cc1Br`, the inhibition under setting [1] worked out at 22.8%.

For the compound `CCn1ccnc(N2CC[C@H](c3cccc(C#N)c3)C2)c1=O`, the inhibition was 20.3% (PRVABC59, Concentration 50.0 uM, Number of replicates 2.0, Standard deviation 16.00595625597801 %); 15.1% (PRVABC59, Concentration 100.0 uM, Number of replicates 2.0, Standard deviation 3.036416764525631 %); 25.1% (PRVABC59, Concentration 200.0 uM, Number of replicates 2.0, Standard deviation 6.611719762363672 %).
